Results reported in PubChem BioAssay (NCI).
The panel holds about 83,000 compounds, 20% with a hit somewhere; the sample as a whole holds those more often.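 Percent growth is the endpoint: 0 to 100 indicates growth inhibition (40 means 60% inhibition), 0 means no net growth, and negative values indicate cell death.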 A number with no mark means an inactive call. The source made the active and inactive calls. Rule for the calls: active = growth percent below 10; inactive = the rest.

How the values were obtained:
Test in all cases: NCI-60 one-dose screen, 48 h (100 = growth as untreated, 0 = no growth, -100 = all killed)
Details in all cases: 10 µM
SK-MEL-2 melanoma = system: SK-MEL-2 melanoma
EKVX NSCLC = system: EKVX NSCLC
SN12C renal = system: SN12C renal
TK-10 renal = system: TK-10 renal
ACHN renal = system: ACHN renal
CAKI-1 renal = system: CAKI-1 renal
A498 renal = system: A498 renal
CCRF-CEM leukemia = system: CCRF-CEM leukemia
MOLT-4 leukemia = system: MOLT-4 leukemia

| SMILES | growth (SK-MEL-2 melanoma) | growth (EKVX NSCLC) [%] | growth (SN12C renal) | growth (TK-10 renal) [%] | growth (ACHN renal) [%] | growth (CAKI-1 renal) [%] | growth (A498 renal) [%] | growth (CCRF-CEM leukemia) [%] | growth (MOLT-4 leukemia) [%] |
| --- | --- | --- | --- | --- | --- | --- | --- | --- | --- |
| Cc1nn(-c2ccccc2)c2ncn(CC(=O)N/N=C/c3c[nH]c4ccccc34)c(=O)c12 | 86.3% | 61.2 | 89.7% | 107 | 85.2 | 71.9 | 79.5 | 85 | 55.8 |
| COc1ccc(-c2cc(C(=O)N=Nc3c(O)[nH]c4ccc(F)cc34)c3ccccc3n2)cc1 | 128% | 86.4 | 65.5% | 120 | 68.1 | 87.8 | 128 | 44.2 | 21.9 |
| O=C(NO)c1ccc(CNC(=O)[C@H]2Cc3c([nH]c4ccccc34)[C@H](c3ccccc3)N2)cc1 | 9.61% (active) | 44.8 | 46.7% | 30.9 | 70.8 | 78.3 | 23.2 | 22.2 | 12.7 |
| O=C(N/C(=C1/OCCN1Cc1ccccc1)[P+](c1ccccc1)(c1ccccc1)c1ccccc1)c1ccccc1 | -27.6% (active) | 14.6 | 7.37% (active) | 26.1 | 82.6 | 79.5 | 83 | 13.3 | 20.6 |
